Bioassay records as filed in PubChem BioAssay.
The full list was thinned out, with hits kept by preference.
YB-1 expr inh = inhibitors of YB-1 gene expression, primary screen, cell-based, fluorescence; 0.37% of 30,000 active; delta delta Cp (YB-1 minus CDIP) (no concentration beside the values); U2OS, qRT-PCR YB-1 vs CDIP delta delta Cp, 16 h; hits give high values; zero = DMSO, each unit about twofold;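 active = delta delta Cp rounded down to an integer at or above 3, about 3 SD of DMSO wells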;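 note: higher means less YB-1 transcript or more CDIP transcript relative to DMSO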
An asterisk follows results filed as active.

SMILES	YB-1 expr inh
C[C@@H]1O[C@@H](O[C@H]2[C@H](O)[C@@H](O)[C@H](O[C@@H]3C=C4CC[C@@H]5C(CC[C@]6(C)[C@@H](c7ccc(=O)oc7)CC[C@]56O)[C@@]4(C)CC3)O[C@@H]2CO)[C@H](O)[C@H](O)[C@H]1O (stereo not given in full)	-0.405
C/C1=C/C(=O)O[C@@H]2C[C@@H](CC[C@H](C)/C=C\CC1)O[C@@](O)([C@@H]1CSC(=O)N1)C2	0.0415
C[C@]12CC[C@H](O)C[C@H]1CC[C@@H]1[C@@H]2CC[C@]2(C)[C@@H](c3ccc(=O)oc3)CC[C@]12O	-0.0337
Fc1ccc(C(OCCN2CCN(CCCc3ccccc3)CC2)c2ccc(F)cc2)cc1	0.823
C=C1[C@@H](C)[C@H]2[C@H](Cc3ccccc3)NC(=O)[C@]23[C@H](OC(C)=O)C=C[C@](C)(O)C(=O)[C@@H](C)C/C=C/[C@H]3[C@@H]1O	-0.0993
CC(C)c1cc2c(cc1O)[C@@]1(C)C[C@@H](O)CC(C)(CO)C1CC2 (stereo not given in full)	-0.136
CC(C)c1cc2c(cc1O)[C@@]1(C)C[C@@H](O)CC(C)(C)C1CC2 (stereo not given in full)	4.47*
C[C@@H]1O[C@@H](OC2CCC3(C)C4CCC5(C)C(C6=CC(=O)OC6)CCC5(O)C4CC[C@H]3C2)[C@H](O)[C@H](O)[C@H]1O (stereo not given in full)	2.08
CC[C@@H]1/C=C\C=C\C[C@H](C)C(O)[C@](C)(O)C(=O)[C@H](C)C(O)[C@H](C)C(=O)[C@H](C)[C@@H](O)[C@H](C)/C=C/C(=O)O[C@H]2[C@@H](C)[C@@H](CC1)O[C@@]1(CC[C@@H](C)[C@@H](C[C@H](C)O)O1)[C@@H]2C (stereo not given in full)	-0.568
c1ccc(CCCN2CCN(CCOC(c3ccccc3)c3ccccc3)CC2)cc1	22.3*
O=C1CC=C2C3CC4N(CCC45c4ccccc4N1C25)C/C3=C/CO (stereo not given)	10.4*
COc1ccc(Cl)cc1NC1=NCC(C)S1 (stereo not given)	10.3*
